Here are results for 63 compounds from PubChem BioAssay AID686971 (National Center for Advancing Translational Sciences (NCATS), 2013).

Among all 360,000 compounds or so, about 7,500 (2.1%) were called active. Roughly 8% stayed inconclusive and do not appear here. The entries come from a sample that favours actives as a whole. A call without a number means that no potency is given here. A number with no mark means an inactive call. The call rests on the fitted dose curve; in most records, active means well fitted cell-killing curve with a large enough effect; inconclusive means small, poorly fitted or top-dose-only effect, or effect the other way, or another doubt; inactive means no such curve, though single readings can be large or run the other way.
Potency means the concentration at half of the fitted maximal effect.

This experiment is described as follows: qHTS for induction of synthetic lethality in tumor cells producing 2HG: qHTS for the HT-1080-IDH1KD cell line. To be noted: HT-1080 IDH1 knockdown viability, ATP luminescence, 48 h; series mostly up to 46.1 µM. Summed up: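 % activity derives from luminescence (CellTiter-Glo), normalised to DMSO and no-cell wells. HT-1080-IDH1KD cells, 750/well, had 48 h compound exposure at 37 °C.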
Background: qHTS replaces the single test concentration by a dilution series.
As for `CCCCCCCCn1c2c(c(=N)c3c1CCC3)CCCC2`, the Potency is 8.2 µM (active).

In the case of `O=C(Nc1ccc(F)cc1)C(CCc1ccccc1)N1CCN(CC(=O)N2CCCC2)CC1` (stereo not drawn), the Potency entry is “inactive”.

On to `CCc1nc2c(OCCc3cccc(OC)c3)cccn2c1N(C)C(=O)c1ccc(C)cc1`, for which the Potency entry is “inactive”.

For the compound `O=C1C=C(c2ccc(Cl)cc2)C(=O)N1Nc1ccccc1`, the Potency is 18.4 µM (active).

Regarding `C[C@@H]1CN([C@@H](C)CO)C(=O)CCCn2nncc2CO[C@@H]1CN(C)S(=O)(=O)c1ccc(-c2ccccc2)cc1`, the Potency result was “inactive”.

Consider `CCc1nc2c(OCC(N)=O)cccn2c1N(C)C(=O)c1ccc(OC)cc1`, for which the Potency entry is “inactive”.

On to `Cc1cccc(CN2CCN(C3CN(Cc4ccccc4)S(=O)(=O)C3)CC2)c1` (stereo not drawn), for which the Potency entry is “inactive”.

In the case of `CCCOc1ccccc1-c1nc(SCCC(=O)O)n[nH]1`, the Potency entry was “inactive”.

As to `C=CC(=O)OCCOCCOCCOCCOC(=O)C=C`, the Potency was 23.1 µM (active).

`Cn1c(COc2ccc(Cl)cc2)nc2ccccc2c1=O`: the activity, negative = toxicity is 4.13% [at 9.24 µM].

As for `Cc1cccc(-n2cc(CN3CCN(C(=O)c4ncn[nH]4)CC3)c(-c3cccc(F)c3)n2)c1`, the Potency entry is “inactive”.

`CC(=O)N(Cc1cc(=O)[nH]c2ccccc12)c1ccc(C)cc1C`: the Potency result is “inactive”.

Turning to `COc1ccc(C(=O)NN(C)c2nc(-c3ccccc3)cc(C)c2S(C)(=O)=O)cc1`, the Potency entry is “inactive”.

In the case of `Nc1nonc1-c1nc2ccccc2n1Cc1ccc(F)cc1`, the Potency result is “inactive”.

With `CN1CCN(c2ccncc2S(=O)(=O)N2CCCC2)CC1`, the Potency entry is “inactive”.

With `O=C(CSc1nc(Nc2ccccc2)nc(N2CCOCC2)n1)Nc1cc(Cl)ccc1O`, the Potency is 18.4 µM (active).

As to `CCc1nc2c(OCc3ccccc3)cccn2c1N(C)C(=O)c1ccco1`, the Potency result is “inactive”.

In the case of `O=C1NC(O)CCN1C1CC(O)C(CO)O1` (stereo not drawn), the Potency result is “inactive”.

Turning to `CC(=N\NC(=O)c1cc(Br)ccc1O)/C(=N/O)C(=O)Nc1ccccc1`, the Potency was 16.4 µM (active).

Turning to `Cc1ccc(Oc2ccc3c(c2)C(=O)N(c2cccc4cccnc24)C3=O)cc1`, the Potency entry was “inactive”.

On to `FC(F)(F)c1ccccc1Cc1c(-c2ccccc2)nc2c3ccccc3ccn12`, for which the Potency result was “inactive”.

Turning to `CCC(CC)C(C(=O)NC1CCCC1)N1CCN(c2cc(C)nc3ccccc23)CC1` (stereo not drawn), the Potency entry is “inactive”.

As to `Nc1cc(C(=O)N2CCN(c3ccccc3Cl)CC2)ccc1N1CC2CC(C1)c1cccc(=O)n1C2` (stereo not drawn), the Potency entry was “inactive”.

For the compound `CCOC(=O)[C@]12CCCC=C1N(CCC1=CCCCC1)C(=O)[C@H](CC(=O)N1CCSCC1)C2`, the Potency result was “inactive”.

Take `O=C(NCc1cccc(C(F)(F)F)c1)c1ccc2sc(COCCO)nc2c1`: the Potency entry is “inactive”.

Take `OC[C@@H]1CN(Cc2ccc(F)cc2)C[C@H](n2cnc3c(NC4CCCC4)ncnc32)O1`: the Potency result is “inactive”.

Turning to `COCC(C)OC(=O)c1c(N)n(CCCN2CCOCC2)c2nc3ccccc3nc12` (stereo not drawn), the Potency entry was “inactive”.

Consider `COc1ccc(S(=O)(=O)NC(=O)C2(C)CCN2C(=O)c2ccccc2CCc2ccccc2)cc1` (stereo not drawn), for which the Potency entry is “inactive”.

Regarding `OC[C@@H]1CN(Cc2cccs2)C[C@H](n2cnc3c(NC4CCCC4)ncnc32)O1`, the Potency result was “inactive”.

As to `Cc1ccc(OCC(=O)OC(C)CN(C)Cc2ccccc2)cc1` (stereo not drawn), the Potency entry was “inactive”.

Take `COc1ccc(COC[C@H](CC(C)C)N2CCN(C(=O)c3cccc(C(F)(F)F)c3)CCC2=O)cc1`: the Potency entry is “inactive”.

Take `COc1ccc(/C=N/Nc2ccccc2C(=O)O)cc1`: the Potency result is “inactive”.

Regarding `O=C(CCc1ccccc1)NNc1ccc(F)cc1`, the Potency was 2.31 µM (active).

Take `O=C1NC[C@@H](CCCCN2CCN(CCc3ccc(O)cc3)C(=O)C2=O)N(CC2CCCCC2)C1=O`: the Potency result was “inactive”.

On to `O=S1(=O)CC(N2CCN(Cc3ccccc3F)CC2)CN1Cc1cn(Cc2cccc(C(F)(F)F)c2)nn1` (stereo not drawn), for which the Potency entry is “inactive”.

For `CC(C)c1ccc(NC(=S)NNc2ccc(Cl)c(C(=O)O)c2)cc1`, the Potency result was “inactive”.

As for `CCOc1ccc(S(=O)(=O)NCCC(=O)NNC(=O)c2ccc(F)cc2)cc1`, the Potency result is “inactive”.

With `COc1ccc(NC(=O)CN2C(=O)NC(C)(c3ccccc3)C2=O)cn1` (stereo not drawn), the Potency result is “inactive”.

For `CN(CCO)C(=O)c1nc[nH]c1C(=O)N(C)Cc1ccccc1`, the Potency result was “inactive”.

As to `CC1=CC(C)(C)NC(=S)N1c1ccccc1`, the Potency is 11.2 µM (active).

For `CC(=O)Nc1ccc(S(=O)(=O)NNC(=O)CCc2ccccc2)cc1`, the Potency result was “inactive”.

Turning to `O=C1CC[C@@H](C(=O)N2CSC[C@@H]2C(=O)Nc2ccc(C(F)(F)F)cc2)N1`, the Potency result was “inactive”.

`CCC(C)Sc1nc2c(c(=O)[nH]c(=O)n2C)n1CC(O)COc1cccc2ccccc12` (stereo not drawn): the Potency result was “inactive”.

For the compound `CCC(=C/c1sc2ccc3ccccc3c2[n+]1C)/C=C1\Sc2ccc3ccccc3c2N1C`, the Potency was 5.17 µM (active).

As to `Cc1ccc(S(=O)(=O)C2(S(=O)(=O)c3ccc(C)cc3)CCCC2)cc1`, the Potency was 11.6 µM (active).

As to `NNC(=O)c1nnn(-c2nonc2N)c1CN1CCCC1`, the Potency entry is “inactive”.

As to `O[C@@H]1C[C@H](c2ccccc2)N(Cc2cccs2)C[C@H]1n1cc(C2CC2)nn1`, the Potency entry was “inactive”.

For `C/C(=N/Nc1ccc(Cl)cc1)c1cnnc(-c2ccccc2)n1`, the Potency entry is “inactive”.

In the case of `Cc1cc(NC(=O)c2ccc(F)cc2)ccc1NC(=O)c1ccco1`, the Potency result was “inactive”.

For `Cc1ccc(S(=O)(=O)N(Cc2cccc([N+](=O)[O-])c2)C(=O)N2CCN(C)CC2)cc1`, the Potency entry was “inactive”.

With `COc1ccccc1OCCOc1ccc(/C=N/n2cnnc2)cc1`, the Potency was 20.6 µM (active).

For the compound `CCCCCCCN=C(C)c1ccccc1O`, the Potency entry was “inactive”.

For the compound `Oc1ccc(/C=N/Nc2nc(-c3ccccc3F)nc3ccccc23)c(O)c1`, the Potency is 11.6 µM (active).

Consider `COc1ccc(NC(=O)COC(=O)C2COc3ccccc3O2)cc1` (stereo not drawn), for which the Potency entry was “inactive”.

Take `CN1OC[C@@H]2CN[C@H](c3ccc(-c4ccccc4)cc3)C[C@@H]21`: the Potency entry is “inactive”.

For `CCN(CC)CCOCCOc1ccc(Cl)c2ccccc12`, the Potency result was “inactive”.

Regarding `Cc1c(/C=N/N2C(=O)C3C4C=CC(C4)C3C2=O)c2ccccc2n1C` (stereo not drawn), the Potency result was “inactive”.

`CCCCN1CC(N2CCN(Cc3cccc(C)c3)CC2)CS1(=O)=O` (stereo not drawn): the Potency entry was “inactive”.

With `CC1(C(=O)NS(=O)(=O)Cc2cccc(Cl)c2)CCN1C(=O)Cc1ccccc1` (stereo not drawn), the Potency result is “inactive”.

On to `O=C(NC(Nc1nc2ccc([N+](=O)[O-])cc2s1)(C(F)(F)F)C(F)(F)F)c1ccccc1`, for which the Potency was 5.17 µM (active).

With `O=S(=O)(NCCCc1ccccc1)c1ccc(Br)cc1`, the Potency entry was “inactive”.

In the case of `COC(=O)c1ccc(COc2ccc(/C=N/NC(=O)C(=O)Nc3ccc(OC)cc3)cc2OC)o1`, the Potency result was “inactive”.

With `Cc1ccc(F)c(S(=O)(=O)NC(=O)C2(C)CCN2C(=O)CCc2cccs2)c1` (stereo not drawn), the Potency entry was “inactive”.
